The structures appear in SMILES notation. Inconclusive results are not listed. The source made the active and inactive calls. Unless noted, the call rests on the fitted dose curve; in most records, active means well fitted inhibition curve with a large enough effect; inconclusive means small, poorly fitted or top-dose-only effect; inactive means flat fitted curve, though single readings scatter.

Experiment [1] can be described thus: qHTS profiling for inhibitors of Plasmodium falciparum proliferation (AID 504749).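 On activity, negative = inhibition: 0% = DMSO vehicle and full inhibition = artemisinin control.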 On all read-outs here: nearly all actives have a fitted effect of over 60% in size. Conditions: P. falciparum in erythrocytes, SYBR Green DNA, 72 h; for activity, negative = inhibition: at 28.7 µM (top of the series). An outline of the steps: (§1)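 Parasite proliferation within erythrocytes, 72 h exposure. Endpoint: SYBR Green I fluorescence after overnight lysis at room temperature. Controls: 0.29 uM artemisinin, DMSO.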
In general terms: qHTS replaces the single test concentration by a dilution series.

In the next experiment the test system is 3D7. The description is as above. The following applies: P. falciparum in erythrocytes, SYBR Green DNA, 72 h; series mostly up to 28.7 µM. The gist of the method: as §1
For another experiment, the system named is 7G8. The description is as above. The following applies: P. falciparum in erythrocytes, SYBR Green DNA, 72 h; series mostly up to 28.7 µM. An outline of the steps: as §1
For a further experiment, the system named is AS120. The description is as above. The following applies: P. falciparum in erythrocytes, SYBR Green DNA, 72 h; series mostly up to 28.7 µM. The gist of the method:
as §1

The subject of a further experiment is C2A. The experiment is described as above. Conditions: P. falciparum in erythrocytes, SYBR Green DNA, 72 h; series mostly up to 28.7 µM. An outline of the steps: as §1
For the next experiment, the system named is CP211. The description is as above. The following applies: P. falciparum in erythrocytes, SYBR Green DNA, 72 h; series mostly up to 28.7 µM. An outline of the steps:
as §1

In the next experiment the test system is CP237. The experiment is described as above. Conditions: P. falciparum in erythrocytes, SYBR Green DNA, 72 h; series mostly up to 28.7 µM. An outline of the steps: as §1
The next experiment relates to CP191. Described as above. The following applies: P. falciparum in erythrocytes, SYBR Green DNA, 72 h; series mostly up to 28.7 µM. The gist of the method: as §1
The subject of the next experiment is CP192. Described as above. Conditions: P. falciparum in erythrocytes, SYBR Green DNA, 72 h; series mostly up to 28.7 µM. The gist of the method: as §1
For the next experiment, the system named is CP194. The experiment is described as above. Conditions: P. falciparum in erythrocytes, SYBR Green DNA, 72 h; series mostly up to 28.7 µM. The gist of the method:
as §1

Another experiment deals with CP201. Described as above. The following applies: P. falciparum in erythrocytes, SYBR Green DNA, 72 h; series mostly up to 28.7 µM. The gist of the method:
as §1

The test system of a further experiment is CP215. The experiment is described as above. Conditions: P. falciparum in erythrocytes, SYBR Green DNA, 72 h; series mostly up to 28.7 µM. An outline of the steps: as §1
The next experiment relates to CP217. The experiment is described as above. Conditions: P. falciparum in erythrocytes, SYBR Green DNA, 72 h; series mostly up to 28.7 µM. The gist of the method: as §1
The next experiment deals with CP238. Described as above. The following applies: P. falciparum in erythrocytes, SYBR Green DNA, 72 h; series mostly up to 28.7 µM. An outline of the steps:
as §1

The subject of another experiment is AA1029. The experiment is described as above. Conditions: P. falciparum in erythrocytes, SYBR Green DNA, 72 h; series mostly up to 28.7 µM. An outline of the steps: as §1
For a further experiment, the system named is ATS189. Described as above. The following applies: P. falciparum in erythrocytes, SYBR Green DNA, 72 h; series mostly up to 28.7 µM. The gist of the method:
as §1

The subject of the next experiment is ATS95. The description is as above. Conditions: P. falciparum in erythrocytes, SYBR Green DNA, 72 h; series mostly up to 28.7 µM. The gist of the method: as §1
The next experiment relates to CP185. The description is as above. Conditions: P. falciparum in erythrocytes, SYBR Green DNA, 72 h; series mostly up to 28.7 µM. An outline of the steps:
as §1

The nature of experiment [2]: qHTS for identification of novel therapeutic agents for treatment of microphthalmiaassociated transcription factor (MiT) renal cell carcinoma (RCC) (AID 1963991; calls by dose curve). The following applies: CellTiter-Glo, 48 h; for z-score: stronger effect = lower value. The gist of the method:
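Curves over 11 concentrations were fitted to CellTiter-Glo luminescence, scaled between empty wells (0%) and DMSO (100%) viability. Cells were UOK109, UOK124 and UOK145 TFE3-fusion RCC lines at 500/well, exposed 48 hours at 37 C.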

[3] abbreviates: TFE3-RCC UOK109 viability, measured here: UOK109 Z-AUC.
The mark [4] stands for this setting: TFE3-RCC viability, measured here: UOK124 Z-AUC.
[5] abbreviates: TFE3-RCC viability, measured here: UOK145 Z-AUC.
Potency means the concentration at half of the fitted maximal effect.

For the compound `CCCCCCCCCCCCCCCC[N+](C)(C)C`, the Potency was 11.2 µM (active) in experiment [1] (parasite line A); 8.91 µM (active) in the experiment on 3D7; 11.2 µM (active) in the experiment on 7G8; 11.2 µM (active) in the experiment with AS120; 8.91 µM (active) in the experiment on C2A; 13.5 µM (active) with CP211. Besides, the Potency with CP237 was 7.08 µM (active).
Consider `C[C@]12CCC(=O)C(O)=C1CC[C@@H]1[C@H]3CCC(=O)[C@@]3(C)CC[C@@H]12`, for which the Potency result in the experiment on 3D7, in the experiment on 7G8, in the experiment on AS120, in the experiment on CP191, in the experiment on CP192 and in the experiment on CP194 was “inactive” in each case. The Potency entry in the experiment on CP211, in the experiment on CP215, in the experiment with CP217, in the experiment with CP237 and in the experiment on CP238 was “inactive” throughout. Further, the compound was called inactive with CP201.
For `CN1C2CCC1CC(OC(=O)c1cc(Cl)cc(Cl)c1)C2` (centres undefined), the results for the activity, negative = inhibition in experiment [1] (parasite line A) and in [1] (parasite line B) were -1.17% (inactive) and 5.18% (inactive), respectively. Besides, the Potency entry with 3D7, in the experiment on AA1029, in the experiment with AS120, in the experiment on ATS189, with ATS95 and with C2A was “inactive” each time. Further, the Potency result in the experiment on CP185, in the experiment with CP191, in the experiment with CP192, in the experiment with CP194, in the experiment on CP211 and with CP215 was “inactive” throughout. Also, the Potency entry in the experiment with CP217, with CP237 and with CP238 was “inactive” in each case. In the experiment with 7G8, the Potency is 6.31 µM (active). Further, the outcome with CP201 was inactive.
As for `O=[N+]([O-])c1ccc([As](=O)(O)O)cc1`, the Potency in experiment [1] (parasite line A) is 6.31 µM (active); in experiment [1] (parasite line B), 6.31 µM (active); in the experiment with 3D7 it was 10 µM (active); in the experiment with 7G8, 3.55 µM (active); with AA1029, 3.98 µM (active); in the experiment with AS120, 7.94 µM (active). The Potency in the experiment with ATS189 was 7.08 µM (active); with ATS95, 11.2 µM (active); in the experiment with CP185 it was 8.91 µM (active); with CP191 it was 6.31 µM (active); with CP194, 13.5 µM (active); with CP211 it was 7.57 µM (active). Besides, the Potency with CP215 is 7.57 µM (active); with CP217 it was 7.94 µM (active); in the experiment with CP237, 7.94 µM (active); in the experiment on CP238, 11.2 µM (active).
For `C1CCC(NC2CCCCC2)CC1`, the figures for the activity, negative = inhibition in experiment [1] (parasite line A) and in [1] (parasite line B) were 7.71% (inactive) and 9.08% (inactive), respectively. Further, the Potency result in the experiment on 3D7, with 7G8, with AA1029, in the experiment with AS120, in the experiment with ATS189 and in the experiment on ATS95 was “inactive” throughout. The Potency entry with C2A, in the experiment with CP185, in the experiment with CP191, with CP192, with CP194 and in the experiment with CP211 was “inactive” each time. Also, the Potency result in the experiment on CP215, with CP217, in the experiment on CP237 and in the experiment on CP238 was “inactive” throughout. In addition, the result with CP201 was inactive.
For the compound `C[C@]12COC(=O)C[C@@H]1CC[C@@H]1[C@H]2CC[C@@]2(C)[C@H]1CC[C@]2(C)O`, the z-score in experiment [2] (setting [3]) amounted to 0.93; in experiment [2] (setting [4]), 0.76; in experiment [2] (setting [5]), 0.397.
`O=C(O)C(Cl)Cl`: the results for the activity, negative = inhibition in [1] (parasite line A) and in experiment [1] (parasite line B) were 7.93% (inactive) and -3.72% (inactive), respectively. For the same compound, the Potency entry with 3D7, in the experiment with 7G8, in the experiment on AA1029, in the experiment with AS120, in the experiment with ATS189 and in the experiment with ATS95 was “inactive” each time. Further, the Potency result in the experiment with C2A, in the experiment with CP185, in the experiment on CP191, in the experiment on CP192, in the experiment with CP194 and in the experiment on CP211 was “inactive” in each case. For the same compound, the Potency entry in the experiment on CP215, in the experiment with CP217, in the experiment with CP237 and in the experiment with CP238 was “inactive” in each case. For the same compound, the compound was called inactive in the experiment on CP201.
For the compound `COC(C)(C)CCCC(C)C/C=C/C(C)=C/C(=O)OC(C)C` (centres undefined), the Potency entry in the experiment on ATS95, with C2A, in the experiment with CP185 and in the experiment with CP238 was “inactive” in each case. In the experiment on CP237, the Potency is 12.6 µM (active).
Take `C=CCN1CC[C@]23CCCCC2[C@H]1Cc1ccc(O)cc13` (some centres undefined): the activity, negative = inhibition was 18.6% (inactive) in [1] (parasite line A) and 4.44% (inactive) in [1] (parasite line B). In addition, the Potency entry in the experiment on 3D7, in the experiment on AA1029, with AS120, in the experiment on ATS189, in the experiment on ATS95 and in the experiment on C2A was “inactive” throughout. For the same compound, the Potency entry in the experiment with CP185, in the experiment on CP191, in the experiment with CP192, in the experiment on CP194, in the experiment on CP211 and with CP215 was “inactive” each time. The Potency result in the experiment with CP217 and with CP238 was “inactive” each time. Moreover, in the experiment on 7G8, the Potency was 11.2 µM (active). Also, the compound was classed as inactive in the experiment on CP201.
Take `CC(C)N(CCNC(=O)CN1CCCC1=O)C(C)C`: the z-score in experiment [2] (setting [3]) amounted to 0.955; in experiment [2] (setting [4]), 0.437; in experiment [2] (setting [5]), 0.681.
Regarding `CC(C)NC(C)Cc1ccc(I)cc1` (centres undefined), the activity, negative = inhibition is 11.4% (inactive) in experiment [1] (parasite line A) and -12.4% (inactive) in experiment [1] (parasite line B). The Potency result in the experiment on 3D7, in the experiment on AA1029, in the experiment on AS120, in the experiment on ATS189, in the experiment on ATS95 and with C2A was “inactive” in each case. Besides, the Potency result in the experiment with CP185, with CP191, with CP192, with CP194, in the experiment on CP211 and in the experiment with CP217 was “inactive” each time. Moreover, the Potency entry in the experiment on CP238 was “inactive”. Moreover, in the experiment with 7G8, the Potency was 10 µM (active). Also, in the experiment on CP201, the compound was called inactive.
As for `CCCN1CCC[C@H](c2cccc(O)c2)C1`, the figures for the activity, negative = inhibition in experiment [1] (parasite line A) and in [1] (parasite line B) were 8.52% (inactive) and -0.779% (inactive), respectively. Further, the Potency entry in the experiment with 3D7, with AA1029, in the experiment with AS120, in the experiment on ATS189, with ATS95 and with C2A was “inactive” each time. Besides, the Potency result in the experiment on CP185, with CP191, in the experiment on CP192, in the experiment with CP194, in the experiment on CP211 and with CP215 was “inactive” throughout. Moreover, the Potency entry with CP217 and in the experiment with CP238 was “inactive” in each case. Also, the outcome in the experiment with CP201 was inactive.
Regarding `CC(C)(O)C=CC(=O)[C@](C)(O)[C@H]1[C@H](O)C[C@]2(C)[C@@H]3CC=C4[C@@H](C=C(O)C(=O)C4(C)C)[C@]3(C)C(=O)C[C@@]12C`, the Potency in experiment [2] (TFE3-RCC UOK109 viability) is 0.0833 µM (active). For the same compound, the z-score in [2] (setting [3]) is -3.73; in [2] (setting [4]), -2.29; in experiment [2] (setting [5]), -2.28.

Values taken from PubChem BioAssay (NCATS).
